Experimental data taken from ChEMBL document CHEMBL3988442, “University of Dundee, Small-Polar-MMV Screening Library” (2021).
Among all 66,000 compounds or so, about 960 (1.5%) showed an effect of 50% or more. Only a selection was taken, and strong results are over-represented in it overall.

System: Trypanosoma brucei
Assay: Trypanosoma brucei 72 hour study
Assay type: functional, organism-based
Parameters: scale not given: in the data most compounds retested in dose-response had high values

Compound	Percent Effect (30 µM, 30.03 µM)	Percent Effect (30.3 µM, […])
O=C(O)C(F)(F)F.O=C1C[C@H]2[C@@H](CCN2C(=O)Cc2cccs2)N1Cc1ccncc1	–	-0.2658%
Cc1nc(N(C)C)nc(C)c1NC(=O)c1ccccc1F	-23.68%	–
CC(C)C[C@H](NC(=O)Cn1ccc2c(Cl)cccc21)C(=O)O	-31.2%	–
O=C(COCc1ccccc1Cl)N1CCN(c2ccc(Br)cn2)CC1	–	6.228%
CN1CCN(C(=O)C2CCN(c3cccnn3)C2)CC1 (configuration not stated)	–	1.766%
Cl.c1ccc(-c2ccc(C3CNCCO3)nc2)cc1 (configuration not stated)	-8.657%	–
CN(C)S(=O)(=O)N1CCC(c2n[nH]cc2-c2ccnc(N)c2)C1 (configuration not stated)	–	-8.179%
O=C(O)C(F)(F)F.O=C(c1ccc(F)cc1)N1CCC2(CC1)CC(N1CCOCC1)C2	–	-59.01%
Cn1c(CN2CCN(CC3CCCO3)CC2)nc2ccccc21 (configuration not stated)	–	-39.6%
COc1ccc(C)cc1S(=O)(=O)NCC(c1cccn1C)N(C)C (configuration not stated)	-85.17%	–
O=C(O)C(F)(F)F.O=C(c1cccs1)N1CCCC2(COCCN(c3cccnc3)C2)C1 (configuration not stated)	–	-669.5%
O=C(Cn1ccc2ccccc21)Nc1cc(N2CCCC2)ncn1	–	1.206%
CC(C)c1noc(CCNC(=O)NCC2COc3ccccc3O2)n1 (configuration not stated)	-35.89%	–
O[C@@H]1CN(CC2=Cc3cc(Cl)ccc3OC2)CC[C@H]1N1CCCCCC1	–	78.41%
O=C(O)c1cc(-c2ccoc2)cc(S(=O)(=O)NC2CC2)c1	27.37%	–
CC1=CC[C@@H]2CN(C(=O)c3ccc(-c4nnn(C)n4)cc3)C[C@@H]2C1	59.61%	–
O=C(Nc1ccc(-c2cnc(NCCO)nc2)cc1)[C@@H]1CCCCN1	–	53.19%
Cc1cnn(CCC(=O)N2CCN(C(=O)C3CC3)[C@@H]3CS(=O)(=O)C[C@@H]32)c1	64.13%	–
Cc1ccc2c(c1)C(NCc1ccccn1)CC2 (configuration not stated)	31.05%	–
Cc1nc(CN2CCCC(CCc3cccc(C(F)(F)F)c3)C2)co1 (configuration not stated)	–	40.44%
O=C(NCCn1cccc1)C1CCCOC1 (configuration not stated)	2.367%	–
CC(C)NC(=O)Cn1ccc2c(Cl)cccc21	-29.64%	–
CC[C@@H]1N(Cc2ccc(OC)cc2)CCC[C@]12CCC(=O)N2CCOC.O=C(O)C(F)(F)F	–	-46.04%
Cc1cccc(CNC2CCCc3c2cnn3Cc2ccccc2)c1.Cl (configuration not stated)	–	96.36%
O=C(O)C(F)(F)F.c1cnc(N2CCC3(CC2)CN(CC2CC2)c2ccccc23)nc1	–	99.63%
O=C(CCn1cccc1)N1CCc2[nH]nc(COc3ccccc3)c2C1	-16.91%	–

Compound	Percent Effect (30 µM, 30.03 µM)	Percent Effect (30.3 µM, […])
CN(C)c1ccc(C(CNS(=O)(=O)c2cccs2)N2CCCC2)cc1 (configuration not stated)	-11.49%	–
COC(=O)CCNC(=O)c1cnc(Cc2ccc(F)cc2)s1	3.867%	–
Cc1ccc(NC(=O)c2cc(S(=O)(=O)N3CCCCC3)c[nH]2)cc1F	-33.42%	–
CC(=O)N1CCC[C@@H](NCc2c[nH]c3ccccc23)[C@@H]1c1ccc(C)s1.Cl	–	-17.97%
CC1(C)CC(N(Cc2ccccc2)Cc2c[nH]cn2)CC(C)(C)N1.O=C(O)CC(O)(CC(=O)O)C(=O)O	–	9.903%
Cc1ncc(C(=O)NCCOc2ccccc2F)c(C)n1	-71.35%	–
Cc1ccc(C)c(-n2cc(CN3CCOCC3)c(-c3ccccc3)n2)c1	–	5.174%
COCC1CN(c2ccc(C)nn2)Cc2cnn(CC3CCOCC3)c21.O=C(O)C(F)(F)F.O=C(O)C(F)(F)F (configuration not stated)	–	-39.18%
Cc1cc(NC(=O)N2CCOC(C(N)=O)C2)ccc1Br (configuration not stated)	-3.776%	–
Cc1cc(SCC(=O)O)nc2nn(CC(F)F)c(C)c12	–	-20.88%
CCOC(=O)C1(CCOC)CCCN(Cc2nccn2CC)C1 (configuration not stated)	–	-20.23%
COCC1CC2(CCN(Cc3cccc(C#N)c3)CC2)CN1C(C)C.O=C(O)C(F)(F)F.O=C(O)C(F)(F)F (configuration not stated)	-12.65%	–
COc1ccc(-c2nc3c([nH]2)CCCNC3=O)cc1OC	-51.91%	–
CCN1C(=O)CC[C@]12CC[C@@H](NC(=O)c1cnccn1)CC2	–	-18.7%
COCCn1ccc2cc(NC(=O)COC)ccc21	51.21%	–
Cc1cc(S(=O)(=O)N(CC(N)=O)CC(C)C)ccc1Br	–	1.83%
Cn1nc(C2CNCCO2)cc1CCOc1ccc(C(F)(F)F)cc1 (configuration not stated)	–	20.05%
Cc1cncc(C(=O)N2C[C@H]3CCC[C@@]3(COc3ccccn3)C2)c1.O=C(O)C(F)(F)F.O=C(O)C(F)(F)F	53.76%	–
Cl.c1cnc2c(c1)cc(C1CCOCC1)n2CCN1CCOCC1	–	3.621%
O=C(Nc1ccccn1)NC1CCN(c2ccccc2OC(F)F)C1 (configuration not stated)	-33.53%	–
O=C(O)C(F)(F)F.O=C(O)C(F)(F)F.c1cncc(N2CCCC3(CCN(CCN4CCCC4)CC3)C2)c1	–	-7.746%
Cc1cc(NC(C)c2nnn[nH]2)n2nc(C)c(C)c2n1 (configuration not stated)	85.64%	–
Cc1cc(C)n(CC2CN(c3nnc(C)c(C)c3C#N)CCO2)n1 (configuration not stated)	–	5.324%
CCCC(=O)N(CCCN1CCOCC1)c1nc2c(Cl)cccc2s1.Cl	–	55.71%
O=C(CCc1cccs1)N1CCc2[nH]nc(COc3ccccc3)c2C1	68.24%	–
CNCCNc1nccc(-c2cn(C)nc2C)n1	–	-7.529%
